High-throughput results (PubChem)
Rows were chosen to be rich in hits. Some 1.2% of all compounds tested hit in one or more screens of this group.
BJeLR lethal: kills HRASV12-expressing BJeLR cells; inhibition, % (concentration not given with the values); actives 0.17% (n = 300,000); BJeLR (HRASV12) viability, CellTiter-Glo ATP luminescence, 48 h; in the data active = inhibition above about 50%
PrPC TRFRET: reduces human prion protein on the cell surface; cell surface PrPC, TR-FRET read-out; inhibition, % at 13.8 µM; actives 0.43% (n = 370,000); in the data active = inhibition above about 24%; note: 0% = median of the test wells and 100% = reference compound wells
SARS 3CLpro inh-1: SARS-CoV 3CLpro protease inhibition; P0C6X7; recombinant SARS-CoV 3CLpro, quenched FRET peptide cleavage; inhibition, % at 6 µM; actives 0.14% (n = 290,000); AID 1706; in the data active = inhibition above about 12%
PriA SSB inh: inhibitors of Klebsiella pneumoniae PriA binding to SSB C-terminal tail. actives 0.6% (n = 430,000). inhibition, % at 33 µM. AlphaScreen SSBct-PriA binding, biotinylated peptide; in the data active = inhibition mostly above about 37%, no sharp cut-off; inactive = mostly below about 20%;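 note: plate controls were negative control peptide for no effect and reference peptide for full effect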
PrP UTR inh: suppresses PrP 5' UTR mRNA reporter expression. cell-based PrP 5' UTR mRNA reporter, plate reader. actives 0.35% (n = 340,000). AID 488862. inhibition, % (concentration not given with the values); in the data active = inhibition above about 52%; note: 0 = median of the neutral control wells
SARS 3CLpro inh-2: confirmation of SARS coronavirus 3C-like protease inhibitors; QFRET protease activity assay, 3CLpro; actives 36% (n = 380); inhibition, % at 6 µM; shares compounds with SARS 3CLpro inh-1; in the data active = inhibition above about 13%
Active calls of the source: *; nt = not tested or not shown; ! = not confirmed by another sample.

SMILES	BJeLR lethal	PrPC TRFRET	SARS 3CLpro inh-1	PriA SSB inh	PrP UTR inh	SARS 3CLpro inh-2
Cc1cc(C)c(C)c(S(=O)(=O)N2CCN(C(=O)c3cc(=O)[nH]c4ccccc34)CC2)c1C	-4.1	-1.3	55.1*	10.6	7.4	53.2*
O=C(COc1ccc(S(=O)(=O)N2CCCCC2)cc1)Nc1ccccc1F	6.6	-2.3	12.3*	5.5	-11.0	-6.1
CC(=O)c1ccc(Nc2cnn(C34CC5CC(CC(CC(=O)O)(C5)C3)C4)c(=O)c2Cl)cc1	4.0	-4.1	-1.2	-2.0	-18.4	nt
COc1ccc(C(C(=O)NCC2CCCO2)N(C(=O)Cn2nnc3ccccc32)c2ccc(NC(C)=O)cc2)cc1 (stereo not given)	-6.7	0.2	35.4*	0.1	-7.5	29.9*
CC(=O)c1sc(Nc2ccccc2)nc1C	nt	-2.4	nt	nt	nt	nt
NC(=S)N/N=C/c1ccc(C23CC4CC(CC(C4)C2)C3)cc1	3.0	nt	14.0*	nt	nt	-1.6
O=[N+]([O-])c1ccc(Nc2ccccc2O)c2nonc12	-1.0	-40.3	5.1	41.3*	-27.2	nt
Cc1ccc(C(=O)c2c3ccccc3[n+]([O-])n2CCC(N)=O)cc1	4.5	-2.9	33.2*	-5.9	2.1	35.8*
O=C(CSc1nc(Cc2ccccc2)nc2ccccc12)Nc1nc2c(s1)CCCC2	2.1	4.1	-1.8	1.4	-33.9	nt
Oc1ccc2cc(Br)ccc2c1	nt	nt	nt	-29.0	nt	nt
COc1ccc(COc2ccc(C3C(S(=O)(=O)c4ccccc4)CON3C)cc2OC)cc1 (stereo not given)	4.5	6.2	13.8*	-2.0	-14.8	4.0
Cc1ccccc1NC1=CC(=NS(=O)(=O)c2ccc(C(=O)O)cc2)c2ccccc2C1=O	nt	nt	nt	17.0	nt	nt
COc1ccc(N2CCN(C(=O)c3cc(=O)[nH]c4ccccc34)CC2)cc1	18.0	8.9	27.0*	-2.0	-23.4	26.7*
COc1cccc(-c2cc(C(=O)Nc3cnn(C4CCOCC4)c3)n(C)n2)c1	nt	nt	nt	-20.0	nt	nt
Cc1ccc(S(=O)(=O)/N=C2\C=C(Nc3cccc(C(=O)O)c3)C(=O)c3ccccc32)cc1	20.3	-25.1	13.8*	nt	-24.3	8.2
COC(=O)C1=C(c2ccc3ccccc3c2)C[C@@H]2CC[C@H]1N2C	nt	-2.7	nt	-18.9	-2.9	nt
CCN(CC)c1ccc(/C=N/NC(=O)c2nnn(-c3nonc3N)c2C(C)C)c(O)c1	88.5*	23.2	13.7*	nt	33.6	2.9
CC(=O)N=c1sc2ccccc2n1C	2.8	1.8	4.0	-2.0	-2.4	nt
COc1ccc(NC(=O)CC(NCc2ccccn2)C(=O)O)cc1 (stereo not given)	-0.8	1.6	1.1	-7.6	-13.6	nt
C=CCNC(=O)c1onc(CSc2ccccc2)c1C(=O)O	-1.6	-3.3	4.9	1.0	-23.1	nt
O=C(O)COc1ccc(Br)cc1C(c1c(C(=O)O)[nH]c2ccccc12)c1c(C(=O)O)[nH]c2ccccc12	-3.8	nt	13.1*	7.8	-24.1	16.1*
Cc1cc(C(=O)CCl)c(C)n1-c1cccc([N+](=O)[O-])c1	nt	-6.3	19.8*	-21.2	-51.0	59.6*
CCOc1ccccc1OCC(=O)Nc1cc(C)on1	nt	-3.7	nt	-10.9	-25.7	nt
Cc1ccc2c(c1)c1c(n2CC(O)CN2CCCCCC2)CCCC1 (stereo not given)	0.4	8.2	19.8*	7.4	-16.8	-0.1
COc1ccc(C(=O)Nc2nc(-c3cccs3)cs2)cc1	-7.0	12.7	7.3	-3.2	-48.1	nt
SMILES	BJeLR lethal	PrPC TRFRET	SARS 3CLpro inh-1	PriA SSB inh	PrP UTR inh	SARS 3CLpro inh-2
O=C(CN1C(=O)CCC1=O)Nc1ccc(-c2cnc3n2CCC3)cc1	nt	nt	nt	5.0	nt	nt
COc1ccc2nc(-c3cccc(NS(=O)(=O)c4cccc(Cl)c4)c3)cn2n1	nt	nt	nt	-7.0	nt	nt
O=c1[nH]c(=O)n(-c2ccccc2F)c(O)c1/C=C1\C=Nc2ccccc21	-1.4	4.1	29.2*	nt	-9.0	38.5*
CCOC(=O)C1CCN(C(=O)c2ccc3c(c2)NC(=O)/C(=C\c2cccc(C)c2)S3)CC1	-1.0	-2.1	13.3*	-7.5	-30.7	0.6
Cc1c(C(=O)NN=Cc2ccc(Cl)cc2)[nH]c2ccc(Cl)cc12	nt	nt	nt	-8.8	nt	nt
COc1ccc(CNC(=O)Cc2ccc(NC(=O)C3=C(C)OCCS3)cc2)cc1	0.0	11.1	-4.3	-7.0	-84.7	nt
O=c1oc2ccccc2cc1-c1ccc(O)cc1	-7.0	-9.6	-0.6	-11.1	-76.6	nt
COC(=O)c1ccc2nc(Nc3nc4ccc(F)cc4s3)sc2c1	-9.9	-1.8	2.3	-3.1	81.1*	nt
O=C(Nc1ccccc1N1CCN(C(=O)c2ccc(Cl)cc2)CC1)c1cccc([N+](=O)[O-])c1	-5.6	-7.7	13.7*	8.6	-9.4	-0.5
Cc1cc2cc(CNC(=O)c3ccccc3Cl)ccc2n1C	nt	nt	nt	31.0	nt	nt
Cc1ccc(C2CC(c3cccs3)=NN2C(=O)CCl)cc1 (stereo not given)	63.3*	5.5	54.7*	-0.1	nt	70.1*
Nn1c(SCC(=O)N2CCc3ccccc32)nncc1=O	nt	nt	nt	-12.0	nt	nt
O=C(Nc1ccc2c(c1)OCO2)Nc1ccc2c(c1)OCO2	12.1	9.1	1.8	2.9	-46.2	nt
O=C(NC(NC(=S)Nc1cccc(Cl)c1)C(Cl)(Cl)Cl)OCc1ccccc1 (stereo not given)	3.4	13.1	13.2*	-4.9	-15.7	5.5
CCn1c(COc2ccccc2)nnc1SCC(=O)C(C)(C)C	1.7	12.3	14.6*	-18.6	-9.6	-1.8
COc1cccc(/C=N/NC(=S)Nc2cccnc2)c1	5.4	-12.8	16.3*	nt	-16.0	18.0*
CCC1CCCCN1S(=O)(=O)c1ccc(NC(=O)c2ccncc2)cc1 (stereo not given)	17.4	14.4	11.2	3.5	-17.5	nt
Cc1ccc(C(=O)c2c3ccc([N+](=O)[O-])cc3[n+]([O-])n2CCC(N)=O)cc1	2.8	-18.8	12.4*	15.8	-31.2	12.0
Cc1nc(N2CCOCC2)nc(C)c1NC(=O)Cc1ccc(Cl)cc1	nt	nt	nt	-10.0	nt	nt
CC(=O)Nc1ccc(N(C(=O)Cn2nnc3ccccc32)C(C(=O)NC2CCCC2)c2ccc(O)c(O)c2)cc1 (stereo not given)	4.4	-3.7	19.5*	7.6	-25.9	25.4*
O=C(Nc1nc(-c2cccs2)cs1)c1ccc(Cl)cc1	-1.0	1.7	12.8*	-13.2	-29.3	4.3
CCn1c(=NC(=O)C2CCCN2S(=O)(=O)c2ccc(OC)cc2)sc2c3ccccc3ccc21 (stereo not given)	nt	nt	nt	1.0	nt	nt
